BJeLR lethal: BJeLR cell viability loss. 300,000 compounds, 0.17% hits. inhibition, % (test concentration not listed). BJeLR (HRASV12) viability, CellTiter-Glo ATP luminescence, 48 h. AID 1554; in the data active = inhibition above about 50%
BioA inh: BioA (M. tuberculosis) enzyme inhibition; 360,000 compounds, 0.096% hits; inhibition, % at 9.99 µM; AID 602481; purified M. tuberculosis BioA enzyme, plate reader; in the data active = inhibition above about 40%
Mtb betalactam: beta-lactam sensitization of Mtb H37Rv; 330,000 compounds, 0.27% hits; M. tuberculosis H37Rv growth with meropenem, percent inhibition; inhibition, % at 25 µM;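 note: growth measured after seven days incubation then overnight dye step; 0% = bacteria only wells and 100% = bacteria with antibiotic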
CCHF vOTU inh: CCHFV vOTU protease inhibition. inhibition, % at 11.5 µM. Pep-AMC fluorescence. 370,000 compounds, 0.55% hits. AID 651958; in the data active = inhibition above about 30%; note: 0% = vehicle wells with enzyme and 100% = no enzyme wells
RecA splice inh: Mtb RecA intein splicing inhibition. cell-free RecA intein splicing, fluorescence. inhibition, % (no concentration beside the values). 290,000 compounds, 0.75% hits. AID 2221; in the data active = inhibition above about 30%;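 note: 0% = vehicle wells and 100% = reference inhibitor control wells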
Target sequence (P9WHJ3 whole entry, looked up, canonical isoform): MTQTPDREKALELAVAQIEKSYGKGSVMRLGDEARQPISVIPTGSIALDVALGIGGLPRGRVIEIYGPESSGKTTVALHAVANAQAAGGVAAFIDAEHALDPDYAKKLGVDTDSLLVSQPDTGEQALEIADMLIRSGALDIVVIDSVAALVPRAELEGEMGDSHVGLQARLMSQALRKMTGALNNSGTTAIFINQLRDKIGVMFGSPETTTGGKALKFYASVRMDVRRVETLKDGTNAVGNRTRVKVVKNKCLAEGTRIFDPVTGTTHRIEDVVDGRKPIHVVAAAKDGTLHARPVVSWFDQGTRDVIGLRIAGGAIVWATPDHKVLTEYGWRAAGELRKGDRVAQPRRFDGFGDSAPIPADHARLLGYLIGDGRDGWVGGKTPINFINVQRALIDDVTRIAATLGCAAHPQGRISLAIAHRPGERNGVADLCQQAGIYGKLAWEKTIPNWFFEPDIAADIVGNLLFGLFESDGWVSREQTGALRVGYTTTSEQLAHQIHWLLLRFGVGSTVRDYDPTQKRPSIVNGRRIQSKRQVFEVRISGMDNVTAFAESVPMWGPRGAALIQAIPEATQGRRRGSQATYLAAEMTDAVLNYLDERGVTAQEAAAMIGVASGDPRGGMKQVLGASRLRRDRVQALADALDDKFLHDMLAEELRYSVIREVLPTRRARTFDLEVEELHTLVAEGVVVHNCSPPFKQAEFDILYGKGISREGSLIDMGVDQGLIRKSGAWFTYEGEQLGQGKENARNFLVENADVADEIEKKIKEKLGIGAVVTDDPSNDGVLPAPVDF
Yp Topo-I inh: blocks Yersinia pestis topoisomerase I activity; Y. pestis Topo-I cleavage product accumulation, plate reader; activity, % at 10 µM; 360,000 compounds, 0.064% hits; in the data active = activity above about 50%, passing the limit was not always enough
GFP chromophore: counter-screen GFP chromophore formation inhibition | shares compounds with RecA splice inh | cell-free GFP chromophore formation, fluorescence | EC50, µM | 2,100 compounds, 83% hits | AID 434968
* hit, by the source's call; ? = inconclusive; . = no result given. In the library only some 1.1% were active in any assay of this set; here they are far more common. Unless noted, the rule behind the calls is not given here.

SMILES	BJeLR lethal	BioA inh	Mtb betalactam	CCHF vOTU inh	RecA splice inh	Yp Topo-I inh	GFP chromophore
C[C@@H]1CN([C@@H](C)CO)C(=O)Cc2cc(NC(=O)Cc3ccccc3)ccc2O[C@H]1CN(C)Cc1ccncc1	.	3	.	.	.	.	.
CCOC(=O)c1ccc(NC(=O)Cn2ncc(Cl)c(Cl)c2=O)cc1	12	.	100	-2	62*	9	13*
Cc1sc(NC(=O)CSC2=NCCS2)nc1-c1ccccc1	3	0	66	10	45*	-3	>38
C[C@@H](O)C#Cc1ccc2c(c1)O[C@H](CN(C)CC1CC1)[C@@H](C)CN([C@@H](C)CO)S2(=O)=O	.	-1	.	.	.	.	.
COCCOC(=O)C1=C(C)N=C2SCCC(=O)N2C1c1ccc(OC(=O)c2ccco2)cc1 (stereo unspecified)	5	0	11	2	33*	-1	>38
N#CC1=C(N)Oc2n[nH]c(-c3cccs3)c2C1c1ccco1 (stereo unspecified)	7	4	0	-6	83*	-3	18*
Cc1noc(C)c1S(=O)(=O)Nc1ccc2c(c1)CC(=O)N([C@H](C)CO)C[C@@H](C)[C@H](CN(C)C(=O)Nc1cccc3ccccc13)O2	.	4	.	.	.	.	.
COc1ccc(OC)c(-c2[nH]nc3c2C(c2ccco2)C(C#N)=C(N)O3)c1 (stereo unspecified)	-6	-1	8	1	70*	-6	26*
Cc1nn(-c2ccccc2)c(Cl)c1/C=C1\SC(=S)N(CCCCCC(=O)O)C1=O	-1	.	-4	25	37*	25	28*
CC(C)NC(=O)N(C)C[C@@H]1Oc2cc(Br)ccc2S(=O)(=O)N([C@@H](C)CO)C[C@@H]1C	.	2	.	.	.	.	.
C[C@@H]1CCCCO[C@@H](CN(C)CC2CCCCC2)[C@@H](C)CN([C@H](C)CO)C(=O)c2cc(NC(=O)NC3CCCCC3)ccc2O1	.	-3	.	.	.	.	.
COc1cc(/C=C/C(=O)OCC(=O)Nc2ccccc2Sc2ccc(Cl)cc2)ccc1O	-1	-1	4	-6	36*	5	>38
CCN(CC)c1ccc(/C=N/Nc2nc(C)cc(=O)[nH]2)c(O)c1	67*	.	7	10	39*	-7	>38
COc1ccc(Nc2ccc(Nc3ccc(OC)cc3)nn2)cc1	5	6	2	-15	-2	-16	.
C/C(CC(=O)N1CCN(C=O)CC1)=N\NC(=O)c1cccc([N+](=O)[O-])c1	-5	0	3	2	71*	3	33*
O=C(Nc1ccc(Cl)cc1)C(Cl)C(=O)c1ccccc1 (stereo unspecified)	2	-2	2	-6	46*	4	38*
CCOC(=O)COc1ccc(C(c2c(C)[nH][nH]c2=O)c2c(C)[nH][nH]c2=O)cc1	1	-1	3	-11	-1	3	.
COc1ccc(Nc2ccc(OC)cc2)cc1	-2	3	9	-3	51*	-9	>38
CCOC(=O)c1c(C)sc2c1N(C(=O)CCl)c1cc(Cl)ccc1S2	0	.	95	2	55*	10	1.6*
Cc1noc(C)c1NC(=O)Nc1cccc2c1O[C@H](CN(C)Cc1ccc(-c3ccccc3)cc1)[C@@H](C)CN([C@H](C)CO)C2=O	.	0	.	.	.	.	.
CN1/C(=C/C(=O)c2nc(S(C)(=O)=O)ncc2Cl)C(C)(C)c2ccccc21	15	.	96	.	77*	-1	6.3*
O=C(C[C@@H]1C[C@H]2c3cc(NC(=O)CC4CC4)ccc3O[C@H]2[C@H](CO)O1)NCc1cccc(F)c1	.	2	.	.	.	.	.
Cc1ccc(NS(=O)(=O)c2ccc(-c3cnc(C4CC4)o3)cc2)cc1	1	-3	-1	11	-8	9	.
O=C(N/N=C/c1ccc([N+](=O)[O-])o1)c1cn(-c2ccccc2)nc1-c1ccc(Cl)cc1	6	0	13	-4	5	-3	.
N#CC1=C(N)Oc2n[nH]c(-c3cccs3)c2C1c1ccsc1 (stereo unspecified)	-9	2	-6	7	91*	-12	5.4*
CO[C@@H]1CN(C)C(=O)c2cc(NC(=O)c3ccccc3F)ccc2OC[C@H](C)N(C(=O)c2ccccc2F)C[C@@H]1C	.	0	.	.	.	.	.
Cc1cccc(N2C(=O)C(Cl)=C(N3CCOCC3)C2=O)c1	-2	-1	?	1	87*	0	4.5*
CC(=O)c1ccc(-c2cccc(-c3nc4ccccn4c3NC3CCCCC3)c2)cc1	-3	-1	98	5	32*	6	0.38*
CC1=NN(c2ccccc2)C(=O)C1c1ccccc1 (stereo unspecified)	-3	.	8	-12	-5	-5	.

Screening results from PubChem.
